From PubChem BioAssay AID1159580 (chemical genetic matrix, 2015)
In all, about 5,500 compounds went through this assay and about 2,000 (36%) were called active. Roughly 18% stayed inconclusive and do not appear here. Cut-off read from the data, not from the text of the source: active = normalized growth mostly below about 0.91 (no sharp cut-off); inconclusive = no clear call, values can overlap the other calls; inactive = mostly above about 0.92. Some of the results follow.

Test: chemical genetic growth profiling, strain panel (AID 1159580);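 note: tested at 20 µM; growth read once vehicle control cultures reached saturation at 30 °C; 1 = growth at the plate median or of vehicle wells; lower values mean less growth of the strain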
Conditions: growth OD

Measured: normalized growth

O=C1C=CC(=C(c2ccc(O)cc2)c2ccc(O)cc2)C=C1
inactive: S. cerevisiae deletion strains, locus YJR075W, strain HOC1, stronger effect = lower value 1.02 | S. cerevisiae deletion strains, locus YKL009W, strain mrt4, stronger effect = lower value 0.995 | S. cerevisiae deletion strains, locus YKL068W, stronger effect = lower value 0.997 | S. cerevisiae deletion strains, locus YKL085W, strain MDH1 (second series), stronger effect = lower value 0.994 | S. cerevisiae deletion strains, locus YKL085W, strain MDH1, stronger effect = lower value 0.994 | S. cerevisiae deletion strains, locus YKL160W, strain elf1, stronger effect = lower value 1.01 | S. cerevisiae deletion strains, locus YKL190W, strain CNB1, stronger effect = lower value 0.994 | S. cerevisiae deletion strains, locus YKR001C, strain vps1, stronger effect = lower value 0.986 | S. cerevisiae deletion strains, locus YKR026C, strain gcn3, stronger effect = lower value 0.975 | S. cerevisiae deletion strains, locus YKR091W, strain srl3, stronger effect = lower value 0.989 | S. cerevisiae deletion strains, locus YLL001W, strain dnm1, stronger effect = lower value 0.976 | S. cerevisiae deletion strains, locus YLL026W, stronger effect = lower value 0.996 | S. cerevisiae deletion strains, locus YLL041C, strain sdh2, stronger effect = lower value 0.991 | S. cerevisiae deletion strains, locus YLR027C, strain aat2, stronger effect = lower value 0.998 | S. cerevisiae deletion strains, locus YLR039C, strain RIC1, stronger effect = lower value 1.04 | S. cerevisiae deletion strains, locus YLR058C, strain SHM2, stronger effect = lower value 0.991 | S. cerevisiae deletion strains, locus YLR102C, strain apc9, stronger effect = lower value 0.994 | S. cerevisiae deletion strains, locus YLR113W, strain HOG1, stronger effect = lower value 1.03 | S. cerevisiae deletion strains, locus YLR221C, strain rsa3, stronger effect = lower value 0.983 | S. cerevisiae deletion strains, locus YLR258W, strain gsy2, stronger effect = lower value 1.01 | S. cerevisiae deletion strains, locus YLR262C, strain YPT6 (second series), stronger effect = lower value 0.972 | S. cerevisiae deletion strains, locus YLR262C, strain YPT6, stronger effect = lower value 1.02 | S. cerevisiae deletion strains, locus YLR268W, strain sec22, stronger effect = lower value 1.02 | S. cerevisiae deletion strains, locus YLR320W, strain mms22, stronger effect = lower value 0.972 | S. cerevisiae deletion strains, locus YLR330W, strain CHS5, stronger effect = lower value 0.995 | S. cerevisiae deletion strains, locus YLR342W, strain FKS1 (second series), stronger effect = lower value 0.972 | S. cerevisiae deletion strains, locus YLR342W, strain FKS1, stronger effect = lower value 0.991 | S. cerevisiae deletion strains, locus YLR357W, strain rsc2, stronger effect = lower value 0.999 | S. cerevisiae deletion strains, locus YLR370C, strain arc18, stronger effect = lower value 0.964 | S. cerevisiae deletion strains, locus YLR371W, strain rom2, stronger effect = lower value 0.985 | S. cerevisiae deletion strains, locus YLR384C, strain iki3, stronger effect = lower value 0.986 | S. cerevisiae deletion strains, locus YLR418C, strain cdc73, stronger effect = lower value 0.999 | S. cerevisiae deletion strains, locus YML016C, strain PPZ1, stronger effect = lower value 0.991 | S. cerevisiae deletion strains, locus YML032C, strain rad52, stronger effect = lower value 0.98 | S. cerevisiae deletion strains, locus YML120C, strain ndi1, stronger effect = lower value 1.01 | S. cerevisiae deletion strains, locus YML124C, strain tub3, stronger effect = lower value 0.983 | S. cerevisiae deletion strains, locus YMR058W, strain fet3, stronger effect = lower value 0.982 | S. cerevisiae deletion strains, locus YMR078C, strain ctf18, stronger effect = lower value 0.98 | S. cerevisiae deletion strains, locus YMR125W, strain sto1, stronger effect = lower value 0.974 | S. cerevisiae deletion strains, locus YMR129W, stronger effect = lower value 0.987 | S. cerevisiae deletion strains, locus YMR205C, strain PFK2, stronger effect = lower value 0.995 | S. cerevisiae deletion strains, locus YMR223W, strain ubp8, stronger effect = lower value 0.982 | S. cerevisiae deletion strains, locus YMR231W, strain pep5, stronger effect = lower value 0.98 | S. cerevisiae deletion strains, locus YMR263W, strain SAP30, stronger effect = lower value 1.02 | S. cerevisiae deletion strains, locus YMR307W, strain GAS1, stronger effect = lower value 0.945 | S. cerevisiae deletion strains, locus YNL067W, strain RPL9B, stronger effect = lower value 1.03 | S. cerevisiae deletion strains, locus YNL071W, strain lat1, stronger effect = lower value 0.971 | S. cerevisiae deletion strains, locus YNL128W, strain TEP1, stronger effect = lower value 1.02 | S. cerevisiae deletion strains, locus YNL153C, strain GIM3, stronger effect = lower value 1.01 | S. cerevisiae deletion strains, locus YNL183C, strain NPR1, stronger effect = lower value 0.986 | S. cerevisiae deletion strains, locus YNL209W, strain ssb2, stronger effect = lower value 0.985 | S. cerevisiae deletion strains, locus YNL233W, strain BNI4, stronger effect = lower value 0.999 | S. cerevisiae deletion strains, locus YNL248C, strain rpa49, stronger effect = lower value 0.966 | S. cerevisiae deletion strains, locus YNL250W, strain rad50, stronger effect = lower value 0.984 | S. cerevisiae deletion strains, locus YNL271C, strain bni1, stronger effect = lower value 0.992 | S. cerevisiae deletion strains, locus YNL298W, strain CLA4, stronger effect = lower value 0.981 | S. cerevisiae deletion strains, locus YNL307C, strain MCK1, stronger effect = lower value 0.98 | S. cerevisiae deletion strains, locus YNL322C, strain KRE1 (second series), stronger effect = lower value 0.951 | S. cerevisiae deletion strains, locus YNL322C, strain KRE1, stronger effect = lower value 1.01 | S. cerevisiae deletion strains, locus YNR049C, strain mso1, stronger effect = lower value 0.979 | S. cerevisiae deletion strains, locus YNR052C, strain pop2, stronger effect = lower value 0.966 | S. cerevisiae deletion strains, locus YOL006C, strain TOP1, stronger effect = lower value 1.02 | S. cerevisiae deletion strains, locus YOL012C, strain htz1 1.83 | S. cerevisiae deletion strains, locus YOL147C, strain pex11, stronger effect = lower value 0.985 | S. cerevisiae deletion strains, locus YOR001W, strain rrp6, stronger effect = lower value 0.96 | S. cerevisiae deletion strains, locus YOR061W, strain CKA2, stronger effect = lower value 1 | S. cerevisiae deletion strains, locus YOR069W, strain VPS5, stronger effect = lower value 1.02 | S. cerevisiae deletion strains, locus YOR070C, strain gyp1, stronger effect = lower value 1 | S. cerevisiae deletion strains, locus YOR080W, strain dia2, stronger effect = lower value 0.986 | S. cerevisiae deletion strains, locus YOR083W, strain WHI5, stronger effect = lower value 1.02 | S. cerevisiae deletion strains, locus YOR106W, strain vam3, stronger effect = lower value 0.984 | S. cerevisiae deletion strains, locus YOR136W, strain idh2, stronger effect = lower value 0.982 | S. cerevisiae deletion strains, locus YOR144C, strain elg1, stronger effect = lower value 0.985 | S. cerevisiae deletion strains, locus YOR184W, strain ser1, stronger effect = lower value 0.988 | S. cerevisiae deletion strains, locus YOR231W, strain MKK1, stronger effect = lower value 1.04 | S. cerevisiae deletion strains, locus YOR265W, strain rbl2, stronger effect = lower value 0.978 | S. cerevisiae deletion strains, locus YOR270C, strain vph1, stronger effect = lower value 0.926 | S. cerevisiae deletion strains, locus YOR290C, strain snf2, stronger effect = lower value 1.01 | S. cerevisiae deletion strains, locus YOR316C, strain cot1, stronger effect = lower value 0.984 | S. cerevisiae deletion strains, locus YPL051W, strain arl3, stronger effect = lower value 0.987 | S. cerevisiae deletion strains, locus YPL055C, strain LGE1, stronger effect = lower value 1.06 | S. cerevisiae deletion strains, locus YPL078C, strain atp4, stronger effect = lower value 0.973 | S. cerevisiae deletion strains, locus YPL106C, strain sse1, stronger effect = lower value 0.994 | S. cerevisiae deletion strains, locus YPL240C, strain hsp82, stronger effect = lower value 0.973 | S. cerevisiae deletion strains, locus YPL241C, strain CIN2, stronger effect = lower value 1.02 | S. cerevisiae deletion strains, locus YPL256C, strain CLN2, stronger effect = lower value 1.05 | S. cerevisiae deletion strains, locus YPR119W, strain clb2, stronger effect = lower value 0.979 | S. cerevisiae deletion strains, locus YPR141C, strain kar3, stronger effect = lower value 0.992 | S. cerevisiae deletion strains, locus YPR163C, strain tif3, stronger effect = lower value 0.989 | S. cerevisiae deletion strains, locus YPR167C, strain met16, stronger effect = lower value 0.991 | S. cerevisiae deletion strains, strain wtn01, stronger effect = lower value 0.991 | S. cerevisiae strains, strain wild type, stronger effect = lower value 0.994
